Several values for one entry are separate records, joined by “and”; a condition that tells them apart may be missing. Equal entries are not always repeated. The campaign covered roughly 5,500 compounds. About 2,000 (36%) were called active. Roughly 18% stayed inconclusive and do not appear here. Cut-off read from the data, not from the text of the source: active = normalized growth mostly below about 0.91 (no sharp cut-off); inconclusive = no clear call, values can overlap the other calls; inactive = mostly above about 0.92. The list shows a part of the results.
Experiment: chemical genetic growth profiling, strain panel (AID 1159580);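 note: tested at 20 µM; growth read once vehicle control cultures reached saturation at 30 °C; 1 = growth at the plate median or of vehicle wells; lower values mean less growth of the strain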
Conditions: growth OD

Measured: normalized growth

CN=C(NC#N)NCCSCc1nc[nH]c1C
inactive: S. cerevisiae deletion strains, locus YJR075W, strain HOC1, hits give low values 1.01 | S. cerevisiae deletion strains, locus YKL009W, strain mrt4, hits give low values 1.03 | S. cerevisiae deletion strains, locus YKL068W, hits give low values 0.992 | S. cerevisiae deletion strains, locus YKL085W, strain MDH1 (second series), hits give low values 0.992 | S. cerevisiae deletion strains, locus YKL085W, strain MDH1, hits give low values 0.992 | S. cerevisiae deletion strains, locus YKL160W, strain elf1, hits give low values 0.986 | S. cerevisiae deletion strains, locus YKL190W, strain CNB1, hits give low values 1 | S. cerevisiae deletion strains, locus YKR001C, strain vps1, hits give low values 0.998 | S. cerevisiae deletion strains, locus YKR026C, strain gcn3, hits give low values 1 | S. cerevisiae deletion strains, locus YKR091W, strain srl3, hits give low values 1 | S. cerevisiae deletion strains, locus YLL001W, strain dnm1, hits give low values 1 | S. cerevisiae deletion strains, locus YLL026W, hits give low values 0.997 | S. cerevisiae deletion strains, locus YLL041C, strain sdh2, hits give low values 1 | S. cerevisiae deletion strains, locus YLR027C, strain aat2, hits give low values 1.01 | S. cerevisiae deletion strains, locus YLR039C, strain RIC1, hits give low values 1 | S. cerevisiae deletion strains, locus YLR058C, strain SHM2, hits give low values 0.989 | S. cerevisiae deletion strains, locus YLR102C, strain apc9, hits give low values 0.985 | S. cerevisiae deletion strains, locus YLR113W, strain HOG1, hits give low values 1.03 | S. cerevisiae deletion strains, locus YLR221C, strain rsa3, hits give low values 0.986 | S. cerevisiae deletion strains, locus YLR258W, strain gsy2, hits give low values 1.02 | S. cerevisiae deletion strains, locus YLR262C, strain YPT6 (second series), hits give low values 1.01 | S. cerevisiae deletion strains, locus YLR262C, strain YPT6, hits give low values 1.01 | S. cerevisiae deletion strains, locus YLR268W, strain sec22, hits give low values 0.955 | S. cerevisiae deletion strains, locus YLR320W, strain mms22, hits give low values 0.982 | S. cerevisiae deletion strains, locus YLR330W, strain CHS5, hits give low values 0.991 | S. cerevisiae deletion strains, locus YLR342W, strain FKS1 (second series), hits give low values 1.01 | S. cerevisiae deletion strains, locus YLR342W, strain FKS1, hits give low values 1 | S. cerevisiae deletion strains, locus YLR357W, strain rsc2, hits give low values 0.979 | S. cerevisiae deletion strains, locus YLR370C, strain arc18, hits give low values 1.01 | S. cerevisiae deletion strains, locus YLR371W, strain rom2, hits give low values 0.993 | S. cerevisiae deletion strains, locus YLR384C, strain iki3, hits give low values 0.998 | S. cerevisiae deletion strains, locus YLR418C, strain cdc73, hits give low values 1.03 | S. cerevisiae deletion strains, locus YML016C, strain PPZ1, hits give low values 0.997 | S. cerevisiae deletion strains, locus YML032C, strain rad52, hits give low values 0.986 | S. cerevisiae deletion strains, locus YML120C, strain ndi1, hits give low values 0.993 | S. cerevisiae deletion strains, locus YML124C, strain tub3, hits give low values 0.98 | S. cerevisiae deletion strains, locus YMR058W, strain fet3, hits give low values 1 | S. cerevisiae deletion strains, locus YMR078C, strain ctf18, hits give low values 0.986 | S. cerevisiae deletion strains, locus YMR125W, strain sto1, hits give low values 0.996 | S. cerevisiae deletion strains, locus YMR129W, hits give low values 1 | S. cerevisiae deletion strains, locus YMR205C, strain PFK2, hits give low values 0.994 | S. cerevisiae deletion strains, locus YMR223W, strain ubp8, hits give low values 1.02 | S. cerevisiae deletion strains, locus YMR231W, strain pep5, hits give low values 0.999 | S. cerevisiae deletion strains, locus YMR263W, strain SAP30, hits give low values 0.998 | S. cerevisiae deletion strains, locus YMR307W, strain GAS1, hits give low values 1 | S. cerevisiae deletion strains, locus YNL067W, strain RPL9B, hits give low values 1 | S. cerevisiae deletion strains, locus YNL071W, strain lat1, hits give low values 1.01 | S. cerevisiae deletion strains, locus YNL128W, strain TEP1, hits give low values 0.991 | S. cerevisiae deletion strains, locus YNL153C, strain GIM3, hits give low values 0.994 and 1.05 | S. cerevisiae deletion strains, locus YNL175C, strain NOP13, hits give low values 1 | S. cerevisiae deletion strains, locus YNL183C, strain NPR1, hits give low values 1 | S. cerevisiae deletion strains, locus YNL197C, strain WHI3, hits give low values 1.02 | S. cerevisiae deletion strains, locus YNL209W, strain ssb2, hits give low values 1 | S. cerevisiae deletion strains, locus YNL224C, strain SQS1, hits give low values 0.993 | S. cerevisiae deletion strains, locus YNL233W, strain BNI4, hits give low values 0.988 | S. cerevisiae deletion strains, locus YNL248C, strain rpa49, hits give low values 0.996 | S. cerevisiae deletion strains, locus YNL250W, strain rad50, hits give low values 0.953 | S. cerevisiae deletion strains, locus YNL271C, strain bni1, hits give low values 0.965 | S. cerevisiae deletion strains, locus YNL298W, strain CLA4, hits give low values 0.971 | S. cerevisiae deletion strains, locus YNL307C, strain MCK1, hits give low values 0.996 | S. cerevisiae deletion strains, locus YNL322C, strain KRE1 (second series), hits give low values 0.989 | S. cerevisiae deletion strains, locus YNL322C, strain KRE1, hits give low values 1 | S. cerevisiae deletion strains, locus YNR049C, strain mso1, hits give low values 1 | S. cerevisiae deletion strains, locus YNR052C, strain pop2, hits give low values 1 | S. cerevisiae deletion strains, locus YOL006C, strain TOP1, hits give low values 1.01 | S. cerevisiae deletion strains, locus YOL012C, strain htz1 0.875 | S. cerevisiae deletion strains, locus YOL147C, strain pex11, hits give low values 0.973 | S. cerevisiae deletion strains, locus YOR001W, strain rrp6, hits give low values 0.999 | S. cerevisiae deletion strains, locus YOR061W, strain CKA2, hits give low values 0.99 | S. cerevisiae deletion strains, locus YOR069W, strain VPS5, hits give low values 0.99 | S. cerevisiae deletion strains, locus YOR070C, strain gyp1, hits give low values 0.996 | S. cerevisiae deletion strains, locus YOR080W, strain dia2, hits give low values 1 | S. cerevisiae deletion strains, locus YOR083W, strain WHI5 (second series), hits give low values 1.04 | S. cerevisiae deletion strains, locus YOR083W, strain WHI5, hits give low values 0.981 | S. cerevisiae deletion strains, locus YOR106W, strain vam3, hits give low values 0.979 | S. cerevisiae deletion strains, locus YOR136W, strain idh2, hits give low values 0.994 | S. cerevisiae deletion strains, locus YOR144C, strain elg1, hits give low values 0.983 | S. cerevisiae deletion strains, locus YOR184W, strain ser1, hits give low values 0.993 | S. cerevisiae deletion strains, locus YOR231W, strain MKK1, hits give low values 1.03 | S. cerevisiae deletion strains, locus YOR265W, strain rbl2, hits give low values 0.999 | S. cerevisiae deletion strains, locus YOR270C, strain vph1, hits give low values 1.02 | S. cerevisiae deletion strains, locus YOR290C, strain snf2, hits give low values 0.972 | S. cerevisiae deletion strains, locus YOR316C, strain cot1, hits give low values 0.991 | S. cerevisiae deletion strains, locus YPL051W, strain arl3, hits give low values 0.991 | S. cerevisiae deletion strains, locus YPL055C, strain LGE1, hits give low values 1.05 | S. cerevisiae deletion strains, locus YPL078C, strain atp4, hits give low values 1.01 | S. cerevisiae deletion strains, locus YPL106C, strain sse1, hits give low values 0.972 | S. cerevisiae deletion strains, locus YPL240C, strain hsp82, hits give low values 1 | S. cerevisiae deletion strains, locus YPL241C, strain CIN2, hits give low values 0.995 and 1.01 | S. cerevisiae deletion strains, locus YPL256C, strain CLN2, hits give low values 1.06 | S. cerevisiae deletion strains, locus YPR119W, strain clb2, hits give low values 0.978 | S. cerevisiae deletion strains, locus YPR141C, strain kar3, hits give low values 0.97 | S. cerevisiae deletion strains, locus YPR163C, strain tif3, hits give low values 0.984 | S. cerevisiae deletion strains, locus YPR167C, strain met16, hits give low values 0.986 | S. cerevisiae deletion strains, strain wtn01, hits give low values 1.01 | S. cerevisiae strains, strain wild type, hits give low values 0.998

Source: PubChem BioAssay AID1159580 (chemical genetic matrix, 2015)
